Structures can show the parent of a compound that is named as a salt. A number with no mark means an inactive call.
Key:
Details in all cases: 20 µM
[1] = system: Salmonella enterica typhimurium; assay: growth AUC normalised to DMSO control (fraction of control); higher = less growth inhibition, active = hit call of the paper
Outline: (§1)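 For the AUC endpoint, growth curves were integrated by the trapezoidal rule up to the exponential-to-stationary transition and normalised to DMSO controls on the same plate. The curves came from OD578 readings taken hourly for 24 h, in three biological replicates. Pathogens had been passaged anaerobically twice and inoculated at an OD578 of 0.01 into pre-reduced mGAM plates carrying 20 μM compound and 1% DMSO, sealed with breathable membranes. Medium for Haemophilus parainfluenzae also contained hemin and NAD.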

Shigella flexneri = assay: as above
Outline: as §1

Vibrio cholerae = assay: as above
Outline: as §1

[2] = system: Yersinia pseudotuberculosis; assay: as above
Outline: as §1

P. vulgatus RND KO = assay: growth AUC normalised to DMSO control (median) (fraction of control); higher = less growth inhibition, active = hit call of the paper
Outline: (§2)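 Area under the growth curve, calculated by the trapezoidal rule up to entry into stationary phase, was normalised to vehicle wells on the same plate. Strains had been passaged twice overnight without oxygen and then grown in mGAM in 96-well plates from OD578 0.01, each with an approved-drug library compound at 20 μM in 1% DMSO. OD578 was read hourly over 24 h in an anaerobic incubator, and the median of three biological replicates is given.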

P. vulgatus WT = assay: as above
Outline: as §2

[3] = system: S. enterica typhimurium WT; assay: as above
Outline: as §2

[4] = system: S. enterica typhimurium tolC KO; assay: as above
Outline: as §2
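Throughout, for growth AUC normalised to DMSO control (median): active when median AUC fell below 0.1.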

SMILES | growth AUC normalised to DMSO control [1] | growth AUC normalised to DMSO control (Shigella flexneri) | growth AUC normalised to DMSO control (Vibrio cholerae) | growth AUC normalised to DMSO control [2] | growth AUC normalised to DMSO control (P. vulgatus RND KO) | growth AUC normalised to DMSO control (P. vulgatus WT) | growth AUC normalised to DMSO control [3] | growth AUC normalised to DMSO control [4]
CC1(C)O[C@@H]2C[C@H]3[C@@H]4C[C@H](F)C5=CC(=O)C=C[C@]5(C)[C@@]4(F)[C@@H](O)C[C@]3(C)[C@]2(C(=O)CO)O1 [Fluocinolone acetonide] | 1 | 1.01 | 1.02 | 1 | 0.975 | 0.967 | 1 | 0.993
CC1=C(/C=C/C(C)=C/C=C/C(C)=C/C(=O)O)C(C)(C)CCC1 [Retinoic acid] | 1 | 0.994 | 1 | 0.998 | 0.996 | 0.992 | 1 | 0.993
CCN(CC)CCNC(=O)COc1ccc(OC)cc1 [Mefexamide hydrochloride] | 1 | 0.982 | 0.995 | 1.01 | 0.988 | 0.97 | 1.01 | 0.998
CC(C)NCC(O)c1ccc(NS(C)(=O)=O)cc1 (stereo not given) [Sotalol hydrochloride] | 1 | 1.06 | 1.04 | 1.02 | 1.02 | 1.06 | 1.01 | 0.998
COc1ccc(/C=C/C(=O)Nc2ccccc2C(=O)O)cc1OC [Tranilast] | 0.999 | 0.973 | 0.992 | 1.01 | 0.999 | 1.02 | 1.04 | 0.952
Nc1nc(=O)n([C@@H]2CS[C@H](CO)O2)cc1F [(-) Emtricitabine] | 0.995 | 0.961 | 0.993 | 0.981 | 0.983 | 0.986 | 0.998 | 0.993
CN(C)C(=O)C(CCN1CCC(O)(c2ccc(Cl)cc2)CC1)(c1ccccc1)c1ccccc1 [Loperamide hydrochloride] | 0.997 | 0.972 | 0.981 | 0.988 | 1 | 1.01 | 1 | 0.987
CCCCOc1cc(C(=O)NCCN(CC)CC)c2ccccc2n1 [Dibucaine] | 1 | 1.03 | 1.03 | 1.05 | 1.04 | 1.01 | 1.01 | 0.993
CCC1=C(C)CN(C(=O)NCCc2ccc(S(=O)(=O)NC(=O)N[C@H]3CC[C@H](C)CC3)cc2)C1=O [Glimepiride] | 1.02 | 1.01 | 1.02 | 1.01 | 1.03 | 1.01 | 1.03 | 0.993
Cc1c(O)c(=O)n(-c2ccccc2)n1C [Antipyrine, 4-hydroxy] | 1.01 | 1.07 | 1.01 | 1.03 | 1.01 | 1.06 | 1.01 | 1
O=C(O)CCc1nc(-c2ccccc2)c(-c2ccccc2)o1 [Oxaprozin] | 1.02 | 1.02 | 1.01 | 0.994 | 1 | 1.05 | 1 | 1
Nc1ccn([C@@H]2O[C@H](CO)[C@@H](O)[C@@H]2O)c(=O)n1 [Cytarabine] | 1 | 0.998 | 1 | 0.986 | 0.993 | 0.989 | 0.998 | 0.997
C[C@H](N)[C@H](O)c1cccc(O)c1 [Metaraminol bitartrate] | 0.992 | 0.972 | 0.984 | 1.01 | 0.993 | 0.989 | 0.994 | 1
CN(Cc1cc(Br)cc(Br)c1N)C1CCCCC1 [Bromhexine hydrochloride] | 0.998 | 1.01 | 0.714 (active) | 1.02 | 0.999 | 0.977 | 1 | 0.948
CC(=O)OCC(=O)[C@@]1(O)CC[C@H]2[C@@H]3CCC4=CC(=O)CC[C@]4(C)[C@@]3(F)[C@@H](O)C[C@@]21C [Fludrocortisone acetate] | 0.995 | 0.988 | 1 | 1 | 1.02 | 1.04 | 1.02 | 0.981
CC[C@@]1(O)C(=O)OCc2c1cc1n(c2=O)Cc2cc3c(CN(C)C)c(O)ccc3nc2-1 [Topotecan] | 1.05 | 1.04 | 1.03 | 1.02 | 1.01 | 1.02 | 1.02 | 0.983
Nc1c(Br)cc(Br)cc1CN[C@H]1CC[C@H](O)CC1 [Ambroxol hydrochloride] | 0.979 | 0.987 | 0.963 | 1 | 0.955 | 0.961 | 0.982 | 0.991
CC(CN(C)C)CN1c2ccccc2Sc2ccccc21 (stereo not given) [Trimeprazine tartrate] | 0.988 | 0.952 | 0.895 | 0.999 | 0.799 | 0.792 | 1 | 0.972
CCn1cc(C(=O)O)c(=O)c2cnc(N3CCCC3)nc21 [Piromidic acid] | 0.996 | 1.04 | 0.0557 (active) | 0.983 | 1.06 | 1.03 | 1.02 | 0.0548 (active)
C[C@]12C=CC(=O)C=C1CC[C@H]1[C@@H]3C[C@@H](O)[C@](O)(C(=O)CO)[C@@]3(C)C[C@H](O)[C@@]12F [Triamcinolone] | 1 | 0.977 | 1 | 1 | 1.01 | 0.98 | 0.997 | 1.01
Cc1c(-c2ccccc2)oc2c(C(=O)OCCN3CCCCC3)cccc2c1=O [Flavoxate hydrochloride] | 1 | 1.02 | 1.01 | 0.984 | 1.06 | 1.1 | 1.02 | 0.952
CC[C@H](C)C(=O)O[C@H]1CCC=C2C=C[C@H](C)[C@H](CC[C@@H]3C[C@@H](O)CC(=O)O3)[C@H]21 [Mevastatin] | 1 | 1.01 | 1.02 | 0.974 | 0.952 | 0.989 | 1.01 | 0.922
COC(=O)Nc1nc2cc(C(=O)c3ccc(F)cc3)ccc2[nH]1 [Flubendazol] | 1.02 | 0.994 | 0.993 | 0.994 | 1.04 | 1.07 | 1.01 | 1
C#C[C@]1(OC(C)=O)CC[C@H]2[C@@H]3CCC4=C[C@@H](OC(C)=O)CC[C@@H]4[C@H]3CC[C@@]21C [Ethynodiol diacetate] | 0.971 | 0.988 | 0.963 | 0.986 | 0.922 | 0.954 | 0.997 | 0.941
CC(C)(C)NC[C@H](O)COc1nsnc1N1CCOCC1 [Timolol maleate salt] | 0.981 | 1.01 | 1.01 | 0.987 | 1.01 | 1.01 | 0.999 | 0.999
COc1cc2nc(N3CCN(C(=O)c4ccco4)CC3)nc(N)c2cc1OC [Prazosin hydrochloride] | 0.993 | 0.984 | 1 | 1.01 | 1 | 1 | 0.993 | 0.97
Nc1ccc(S(=O)(=O)NC(=O)c2ccccc2)cc1 [Sulfabenzamide] | 1.02 | 1.03 | 1.06 | 1.04 | 1.05 | 1.1 | 1 | 1.01
CC(=O)SCC(Cc1ccccc1)C(=O)NCC(=O)OCc1ccccc1 (stereo not given) [Racecadotril] | 1 | 1 | 1 | 1.01 | 1.06 | 1.05 | 1 | 0.963
CN(C)CCN(Cc1ccccc1)c1ccccn1 [Tripelennamine hydrochloride] | 1 | 0.993 | 1.01 | 0.973 | 0.982 | 0.985 | 0.965 | 1
CN(C)CCOC(c1ccccc1)c1ccccc1 [Diphenhydramine hydrochloride] | 0.993 | 0.976 | 0.976 | 0.969 | 1.01 | 1 | 0.981 | 1

Source: the supplement of paper PMC12350171
